Potency and affinity values are given separately. Active and inactive are the calls of the source.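 Rule for the calls: active = cell killing with a fitted half-effect concentration at or below twice the top valid dose; inconclusive = flat curve with 30 to 70 percent drop, or poor fit; inactive = the rest.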
Test: viability loss in HEK293T kidney cells – cell-based, ATP luminescence, cherry-pick, set 6, cytotoxicity control, dose response (AID 1053126)
Conditions: CellTiter-Glo ATP luminescence, 72 h; series mostly up to 26 µM

Which outcome does the source give for `COCCNC(=S)N/N=C/c1ccc(-c2ccc([N+](=O)[O-])cc2)o1` here?
Its outcome is “inactive”.

For `CCOc1ccc(NC(=O)CN(C)C(=O)CCCNC(=O)c2ccc(Cl)cc2)cc1OCC`, which outcome is on record?
The outcome was “inactive”.

With `Cc1cccn2c(=O)c3cc(C(N)=S)c(=N)n(CCCOC(C)C)c3nc12` as the molecule, how does the outcome read?
Its outcome is “inactive”.

With `Nc1cccc2c1C(=O)N(c1ccccc1)C2=O` as the molecule, how does the outcome read?
Its outcome is “inactive”.

With `Cc1ccc(-c2nc3ccsc3c(=O)[nH]2)cc1` as the molecule, how does the outcome read?
Its outcome is “inactive”.

For `S=c1[nH]c2ccc(Cc3ccc4[nH]c(=S)[nH]c4c3)cc2[nH]1`, which outcome is on record?
Its outcome is “inactive”.

Which outcome does the source give for `CC(=O)N=c1c(C#N)cc2c(=O)n3ccccc3nc2n1CCCOC(C)C` here?
Its outcome is “inactive”.

For `COCCN1C=C(C(=O)OC)C(c2ccc(Cl)cc2)C(C(=O)OC)=C1`, which outcome is on record?
The outcome was “inactive”.

For `CC(C)OCCCn1c(=N)c(C(N)=S)cc2c(=O)n3ccccc3nc21`, which outcome is on record?
The outcome was “inactive”.

With `CSC1=NSC2=NC(=O)/C(=C/c3coc4ccc(O)cc4c3=O)C(=N)N12` as the molecule, how does the outcome read?
The outcome was “inactive”.

With `CCOC(=O)c1cc2c(=O)n3cccc(C)c3nc2n(CC(C)C)c1=NC(=O)c1ccco1` as the molecule, how does the outcome read?
Its outcome is “inactive”.

For `O=C(O)c1[nH]c2ccccc2c1C(c1cc(Br)ccc1O)c1c(C(=O)O)[nH]c2ccccc12`, which outcome is on record?
The outcome was “inactive”.

For `CN1CCN(c2nc3ccccn3c(=O)c2/C=C(\C#N)S(=O)(=O)c2ccccc2)CC1`, which outcome is on record?
Its outcome is “inactive”.

For `O=C(O)c1cccc(NC(=O)c2cn(-c3ccccc3)nc2-c2cccc(Br)c2)c1`, which outcome is on record?
The outcome was “inactive”.

With `O=C(Cc1csc(-c2ccccc2)n1)NCc1ccccc1F` as the molecule, how does the outcome read?
Its outcome is “inactive”.

Which outcome does the source give for `Cc1c2c(n3c(nc4ccccc43)c1C#N)N(CCN1CCOCC1)CC2` here?
Its outcome is “inactive”.

For `COc1ccc(Cn2nnnc2C(CC(C)C)N2CCC(C(N)=O)CC2)cc1` (stereo not drawn), which outcome is on record?
Its outcome is “inactive”.

For `CCC(C)n1c(=N)c(C#N)cc2c(=O)n3cccc(C)c3nc21` (stereo not drawn), which outcome is on record?
The outcome was “inactive”.

Which outcome does the source give for `CC(=O)OC[C@@H]1CN(Cc2ccccc2)C[C@H](n2cnc3c(N(C)C(C)C)ncnc32)O1` here?
Its outcome is “inactive”.

Which outcome does the source give for `Cc1cccn2c(=O)c(/C=C(\C#N)C(N)=O)c(Oc3ccccc3)nc12` here?
Its outcome is “inactive”.

With `Nc1nc(-c2cc(O)ccc2[N+](=O)[O-])cc(-c2ccccc2)c1[N+](=O)[O-]` as the molecule, how does the outcome read?
Its outcome is “inactive”.

Which outcome does the source give for `CCN(CC)CCCNc1nc(C)cc(COC)c1C#N` here?
Its outcome is “inactive”.

Which outcome does the source give for `O=C(/C=C/c1ccccc1)C1=C(O)C(=O)N(CCO)C1c1ccc2c(c1)OCO2` (stereo not drawn) here?
The outcome was “inactive”.

With `CCc1ccccc1S(=O)(=O)Cc1ccc(C(=O)N2CCN(c3ccccc3OC)CC2)o1` as the molecule, how does the outcome read?
The outcome was “inactive”.

Which outcome does the source give for `N=c1oc2cc(O)ccc2cc1C(=O)Nc1nc2ccccc2s1` here?
The outcome was “inactive”.

Which outcome does the source give for `CCCCCCc1cc2cc(S(=O)(=O)c3ccc(F)cc3)c(=O)oc2cc1O` here?
Its outcome is “inactive”.

For `CCC(=O)NCCCNc1nc2c(C)cccc2cc1C#N`, which outcome is on record?
The outcome was “inactive”.

For `CC(=O)c1cc2c(ccc3ccccc32)oc1=O`, which outcome is on record?
The outcome was “inactive”.

For `CN(C)CCOCCOc1ccc(Cl)c2ccccc12`, which outcome is on record?
Its outcome is “inactive”.

Which outcome does the source give for `CCCOc1ccccc1/C=C1\SC(N)=NC1=O` here?
Its outcome is “inactive”.

Which outcome does the source give for `N#CC1=C(N)OC2=C(C(=O)CCC2)C1c1cc2c(cc1Br)OCO2` (stereo not drawn) here?
Its outcome is “inactive”.

Which outcome does the source give for `CCOC(=O)c1c(C)n(C)c2ccc(OCC(O)CN3CCC(C)CC3)cc12` (stereo not drawn) here?
The outcome was “inactive”.

Which outcome does the source give for `Cc1cccn2c(=O)c3cc(C(=O)NCc4ccco4)c(=N)n(CCc4ccccc4)c3nc12` here?
Its outcome is “inactive”.

Which outcome does the source give for `CCOC(=O)C1CCCN(CCCc2ccccc2)C1` (stereo not drawn) here?
The outcome was “inactive”.

Which outcome does the source give for `CCOc1ccc2nc(NCCCNS(=O)(=O)c3ccc(C)cc3)c(C#N)cc2c1` here?
Its outcome is “inactive”.

For `CCn1c(=N)c(S(=O)(=O)c2ccccc2)cc2c(=O)n3ccccc3nc21`, which outcome is on record?
The outcome was “inactive”.

With `COCCCn1c(=N)c(C(=O)NC2CCCCC2)cc2c(=O)n3ccccc3nc21` as the molecule, how does the outcome read?
Its outcome is “inactive”.

Which outcome does the source give for `CCN(c1ccccc1)S(=O)(=O)c1ccc(OC)c(NC(=O)CN(C)C)c1` here?
The outcome was “inactive”.

From PubChem BioAssay AID1053126 (Broad Institute, 2014)
